# According to PubChem BioAssay AID1159580 (chemical genetic matrix, 2015):
# Screen size: about 5,500 compounds; about 2,000 (36%) were called active. Roughly 18% stayed inconclusive and do not appear here. This is one part of the list. Values without a mark were called inactive. Rule as the data show it: active = normalized growth mostly below about 0.91 (no sharp cut-off); inconclusive = no clear call, values can overlap the other calls; inactive = mostly above about 0.92.
# Test: chemical genetic growth profiling, strain panel (AID 1159580);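 also: tested at 20 µM; growth read once vehicle control cultures reached saturation at 30 °C; 1 = growth at the plate median or of vehicle wells; lower values mean less growth of the strain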
# Details: S. cerevisiae deletion strains, growth OD
compound,measurement,setting,value
C=C1CCC2(OC1)OC1CC3C4CC=C5CC(O)CC(O)C5(C)C4CCC3(C)C1C2C (centres undefined),normalized growth,"locus YAL021C, strain ccr4, hits give low values",0.929
same,normalized growth,"locus YAL026C, strain drs2, hits give low values",0.87 (active)
same,normalized growth,"locus YAL030W, strain snc1, hits give low values",1.01
same,normalized growth,"locus YBL061C, strain skt5, hits give low values",1.01
same,normalized growth,"locus YBR009C, strain hhf1, hits give low values",0.873 (active)
same,normalized growth,"locus YBR023C, strain chs3, hits give low values",0.976
same,normalized growth,"locus YBR171W, strain sec66, hits give low values",1.01
same,normalized growth,"locus YBR231C, strain swc5, hits give low values",1.03
same,normalized growth,"locus YBR279W, strain paf1, hits give low values",0.995
same,normalized growth,"locus YCL011C, strain gbp2, hits give low values",0.914
same,normalized growth,"locus YCL016C, strain dcc1, hits give low values",0.979
same,normalized growth,"locus YCL069W, strain vba3, hits give low values",0.939
same,normalized growth,"locus YCR088W, strain abp1, hits give low values",0.984
same,normalized growth,"locus YDL005C, strain med2, hits give low values",0.995
same,normalized growth,"locus YDL040C, strain nat1, hits give low values",1.01
same,normalized growth,"locus YDR001C, strain nth1, hits give low values",1.01
same,normalized growth,"locus YDR069C, strain doa4, hits give low values",1.01
same,normalized growth,"locus YDR137W, strain rgp1, hits give low values",0.586 (active)
same,normalized growth,"locus YDR159W, strain sac3, hits give low values",0.916
same,normalized growth,"locus YDR195W, strain ref2",0.889
same,normalized growth,"locus YDR297W, strain sur2, hits give low values",1.01
same,normalized growth,"locus YDR334W, strain swr1, hits give low values",1.01
same,normalized growth,"locus YDR335W, strain msn5, hits give low values",0.899 (active)
same,normalized growth,"locus YDR392W, strain spt3, hits give low values",0.819
same,normalized growth,"locus YEL003W, strain gim4, hits give low values",0.99
same,normalized growth,"locus YEL037C, strain rad23, hits give low values",1
same,normalized growth,"locus YEL061C, strain CIN8 (second series), hits give low values",0.94
same,normalized growth,"locus YER015W, strain faa2, hits give low values",1
same,normalized growth,"locus YER016W, strain bim1, hits give low values",0.992
same,normalized growth,"locus YER111C, strain swi4, hits give low values",0.958
same,normalized growth,"locus YER155C, strain BEM2 (second series), hits give low values",1.01
same,normalized growth,"locus YFR010W, strain ubp6, hits give low values",0.97
same,normalized growth,"locus YGL167C, strain pmr1, hits give low values",1.02
same,normalized growth,"locus YGL173C, strain kem1, hits give low values",1.01
same,normalized growth,"locus YGL227W, strain vid30, hits give low values",0.976
same,normalized growth,"locus YGL240W, strain doc1, hits give low values",1
same,normalized growth,"locus YGL253W, strain hxk2, hits give low values",0.855 (active)
same,normalized growth,"locus YHR013C, strain ard1, hits give low values",1.06
same,normalized growth,"locus YHR027C, strain rpn1, hits give low values",0.966
same,normalized growth,"locus YHR142W, strain chs7, hits give low values",0.749 (active)
same,normalized growth,"locus YJL092W, strain hpr5, hits give low values",0.978
same,normalized growth,"locus YJL095W, strain BCK1 (second series), hits give low values",0.966
same,normalized growth,"locus YJL115W, strain asf1, hits give low values",1.01
same,normalized growth,"locus YJL129C, strain trk1, hits give low values",0.853 (active)
same,normalized growth,"locus YJL154C, strain vps35, hits give low values",1
same,normalized growth,"locus YJL164C, strain tpk1, hits give low values",0.886 (active)
same,normalized growth,"locus YJL166W, strain qcr8, hits give low values",0.944
same,normalized growth,"locus YKL160W, strain elf1, hits give low values",0.986
same,normalized growth,"locus YKR026C, strain gcn3, hits give low values",0.994
same,normalized growth,"locus YKR091W, strain srl3, hits give low values",1.01
same,normalized growth,"locus YLL001W, strain dnm1, hits give low values",0.923
same,normalized growth,"locus YLL026W, hits give low values",0.98
same,normalized growth,"locus YLL041C, strain sdh2, hits give low values",1
same,normalized growth,"locus YLR027C, strain aat2, hits give low values",0.987
same,normalized growth,"locus YLR258W, strain gsy2, hits give low values",0.988
same,normalized growth,"locus YLR262C, strain YPT6 (second series), hits give low values",0.548 (active)
same,normalized growth,"locus YLR320W, strain mms22, hits give low values",0.929
same,normalized growth,"locus YLR342W, strain FKS1, hits give low values",1.01
same,normalized growth,"locus YLR357W, strain rsc2, hits give low values",1.07
same,normalized growth,"locus YLR370C, strain arc18, hits give low values",1.02
same,normalized growth,"locus YLR384C, strain iki3, hits give low values",1.01
same,normalized growth,"locus YML120C, strain ndi1, hits give low values",0.928
same,normalized growth,"locus YMR058W, strain fet3, hits give low values",0.959
same,normalized growth,"locus YMR125W, strain sto1, hits give low values",1
same,normalized growth,"locus YMR129W, hits give low values",1.01
same,normalized growth,"locus YMR205C, strain PFK2, hits give low values",0.865 (active)
same,normalized growth,"locus YMR231W, strain pep5, hits give low values",1.02
same,normalized growth,"locus YNL071W, strain lat1, hits give low values",0.846 (active)
same,normalized growth,"locus YNL209W, strain ssb2, hits give low values",1.02
same,normalized growth,"locus YNL248C, strain rpa49, hits give low values",0.987
same,normalized growth,"locus YNL322C, strain KRE1 (second series), hits give low values",1
same,normalized growth,"locus YNR049C, strain mso1, hits give low values",1
same,normalized growth,"locus YOR001W, strain rrp6, hits give low values",0.944
same,normalized growth,"locus YOR070C, strain gyp1, hits give low values",0.997
same,normalized growth,"locus YOR080W, strain dia2, hits give low values",1.02
same,normalized growth,"locus YOR083W, strain WHI5, hits give low values",0.979
same,normalized growth,"locus YOR106W, strain vam3, hits give low values",0.911
same,normalized growth,"locus YOR265W, strain rbl2, hits give low values",1.01
same,normalized growth,"locus YOR270C, strain vph1, hits give low values",0.771 (active)
same,normalized growth,"locus YOR290C, strain snf2, hits give low values",0.887
same,normalized growth,"locus YPL051W, strain arl3, hits give low values",0.907 (active)
same,normalized growth,"locus YPL078C, strain atp4, hits give low values",0.929
same,normalized growth,"locus YPL106C, strain sse1, hits give low values",1.03
same,normalized growth,"locus YPL240C, strain hsp82, hits give low values",0.974
CC1CC[C@@]2(OC1)O[C@H]1CC3C4CC[C@@H]5CC(=O)CC[C@]5(C)C4CC[C@]3(C)[C@H]1[C@@H]2C (some centres undefined),normalized growth,"locus YBR021W, strain FUR4, hits give low values",1.01
same,normalized growth,"locus YBR229C, strain ROT2, hits give low values",1.01
same,normalized growth,"locus YCL029C, strain bik1, hits give low values",1.01
same,normalized growth,"locus YDL035C, strain GPR1, hits give low values",1.05
same,normalized growth,"locus YDL074C, strain BRE1, hits give low values",1.04
same,normalized growth,"locus YDL101C, strain DUN1, hits give low values",0.975
same,normalized growth,"locus YDL134C, strain PPH21, hits give low values",0.982
same,normalized growth,"locus YDL185W, strain tfp1, hits give low values",0.982
same,normalized growth,"locus YDL192W, strain arf1, hits give low values",1.01
same,normalized growth,"locus YDR101C, strain arx1, hits give low values",1.02
same,normalized growth,"locus YDR150W, strain NUM1, hits give low values",1
same,normalized growth,"locus YDR162C, strain NBP2, hits give low values",1
same,normalized growth,"locus YDR318W, strain mcm21, hits give low values",1
same,normalized growth,"locus YDR388W, hits give low values",0.993
same,normalized growth,"locus YDR502C, strain sam2, hits give low values",0.974
same,normalized growth,"locus YER110C, hits give low values",0.994
same,normalized growth,"locus YER155C, strain BEM2, hits give low values",0.985
same,normalized growth,"locus YER167W, strain BCK2, hits give low values",1
same,normalized growth,"locus YGL078C, strain dbp3, hits give low values",0.963
same,normalized growth,"locus YGL086W, strain mad1, hits give low values",0.989
same,normalized growth,"locus YGL248W, strain PDE1, hits give low values",0.973
same,normalized growth,"locus YGR078C, strain PAC10, hits give low values",0.993
same,normalized growth,"locus YGR135W, strain pre9, hits give low values",0.948
same,normalized growth,"locus YGR252W, strain gcn5, hits give low values",0.997
same,normalized growth,"locus YHR079C, strain IRE1 (second series), hits give low values",0.996
same,normalized growth,"locus YHR094C, strain hxt1, hits give low values",0.985
same,normalized growth,"locus YHR129C, strain ARP1, hits give low values",0.996
same,normalized growth,"locus YHR200W, strain rpn10, hits give low values",0.987
same,normalized growth,"locus YIL066C, strain RNR3, hits give low values",1.02
same,normalized growth,"locus YIL073C, strain SPO22, hits give low values",0.983
same,normalized growth,"locus YIL125W, strain kgd1, hits give low values",1
same,normalized growth,"locus YIR030C, strain dcg1, hits give low values",0.98
same,normalized growth,"locus YJL095W, strain BCK1, hits give low values",0.977
same,normalized growth,"locus YJL134W, strain LCB3, hits give low values",0.991
same,normalized growth,"locus YJL168C, strain set2, hits give low values",0.986
same,normalized growth,"locus YJL187C, strain SWE1 (second series), hits give low values",0.968
same,normalized growth,"locus YKL009W, strain mrt4, hits give low values",0.986
same,normalized growth,"locus YKL068W, hits give low values",0.985
same,normalized growth,"locus YKL085W, strain MDH1 (second series), hits give low values",0.984
same,normalized growth,"locus YKL085W, strain MDH1, hits give low values",0.984
same,normalized growth,"locus YKR001C, strain vps1, hits give low values",0.986
same,normalized growth,"locus YLR039C, strain RIC1, hits give low values",0.996
same,normalized growth,"locus YLR058C, strain SHM2, hits give low values",0.999
same,normalized growth,"locus YLR102C, strain apc9, hits give low values",0.984
same,normalized growth,"locus YLR268W, strain sec22, hits give low values",1.04
same,normalized growth,"locus YLR342W, strain FKS1 (second series), hits give low values",1.07
same,normalized growth,"locus YLR371W, strain rom2, hits give low values",1.01
same,normalized growth,"locus YLR418C, strain cdc73, hits give low values",0.942
same,normalized growth,"locus YML016C, strain PPZ1, hits give low values",0.988
same,normalized growth,"locus YML032C, strain rad52, hits give low values",1.01
same,normalized growth,"locus YML124C, strain tub3, hits give low values",0.995
same,normalized growth,"locus YMR078C, strain ctf18, hits give low values",0.985
same,normalized growth,"locus YMR223W, strain ubp8, hits give low values",0.996
same,normalized growth,"locus YMR307W, strain GAS1, hits give low values",0.94
same,normalized growth,"locus YNL067W, strain RPL9B, hits give low values",0.966
same,normalized growth,"locus YNL233W, strain BNI4, hits give low values",0.972
same,normalized growth,"locus YNL250W, strain rad50, hits give low values",0.929
same,normalized growth,"locus YNL271C, strain bni1, hits give low values",0.981
same,normalized growth,"locus YNL298W, strain CLA4, hits give low values",1
same,normalized growth,"locus YNL307C, strain MCK1, hits give low values",0.986
same,normalized growth,"locus YNR052C, strain pop2, hits give low values",0.972
same,normalized growth,"locus YOL006C, strain TOP1, hits give low values",1.16
same,normalized growth,"locus YOL012C, strain htz1",1.11
same,normalized growth,"locus YOL147C, strain pex11, hits give low values",1.01
same,normalized growth,"locus YOR061W, strain CKA2, hits give low values",1.01
same,normalized growth,"locus YOR069W, strain VPS5, hits give low values",0.989
same,normalized growth,"locus YOR136W, strain idh2, hits give low values",0.992
same,normalized growth,"locus YOR144C, strain elg1, hits give low values",0.992
same,normalized growth,"locus YOR184W, strain ser1, hits give low values",1.06
same,normalized growth,"locus YOR316C, strain cot1, hits give low values",0.986
same,normalized growth,"locus YPR119W, strain clb2, hits give low values",0.985
same,normalized growth,"locus YPR141C, strain kar3, hits give low values",0.973
same,normalized growth,"locus YPR163C, strain tif3, hits give low values",0.993
same,normalized growth,"locus YPR167C, strain met16, hits give low values",0.985
same,normalized growth,"strain wtn01, hits give low values",1.01
